Source: PubChem (National Center for Advancing Translational Sciences (NCATS))
Sampled rows, rich in hits. Any-hit rate of the full collection: about 7.4%.
Tau filament bind: qHTS Assay for Tau Filament Binding; Potency, µM (titrated, usually from 57.1 µM), inactives show at the highest dose activity change, negative = inhibition; 71,000 tested, 2% active; recombinant tau filaments, thioflavin S fluorescence, 15 h; filaments grown with octadecylsulfate alongside compound; AID 596, 2007;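 further: on the % scale 0 is the no-effect control and ±100 the full control effect; actives lower thioflavin S fluorescence by blocking filaments or displacing dye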
Target sequence (P10636 whole entry, looked up): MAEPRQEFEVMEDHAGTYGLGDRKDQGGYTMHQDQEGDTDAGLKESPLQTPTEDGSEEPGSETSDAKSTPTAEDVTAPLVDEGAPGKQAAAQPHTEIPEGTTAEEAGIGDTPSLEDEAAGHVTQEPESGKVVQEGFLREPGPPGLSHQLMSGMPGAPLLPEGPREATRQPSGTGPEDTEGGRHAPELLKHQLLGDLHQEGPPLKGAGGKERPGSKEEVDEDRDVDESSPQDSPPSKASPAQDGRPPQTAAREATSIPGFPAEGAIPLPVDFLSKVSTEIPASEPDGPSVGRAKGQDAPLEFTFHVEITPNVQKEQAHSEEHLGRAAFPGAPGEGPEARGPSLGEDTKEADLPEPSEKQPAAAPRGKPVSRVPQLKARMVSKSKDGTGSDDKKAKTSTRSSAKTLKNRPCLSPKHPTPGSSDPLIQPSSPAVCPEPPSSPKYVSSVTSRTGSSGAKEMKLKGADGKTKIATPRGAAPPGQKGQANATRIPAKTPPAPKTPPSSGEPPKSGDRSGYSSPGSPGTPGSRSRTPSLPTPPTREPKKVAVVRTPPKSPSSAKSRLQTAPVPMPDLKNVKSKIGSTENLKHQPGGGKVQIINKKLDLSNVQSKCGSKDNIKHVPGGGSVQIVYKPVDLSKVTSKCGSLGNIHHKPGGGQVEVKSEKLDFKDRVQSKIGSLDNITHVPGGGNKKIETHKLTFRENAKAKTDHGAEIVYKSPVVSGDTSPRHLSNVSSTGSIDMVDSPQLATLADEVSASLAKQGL
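Tau 2 uM in ThS buffer dispensed; compound added; 60 uM ODS added (finals 1 uM tau, 30 uM ODS); 15 h 37 C; fluor ex450/em510.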
TSHR agonist: qHTS Assay for Agonists of the Thyroid Stimulating Hormone Receptor | AID 926, 2007 | HEK293-CNG-TSHR cells (CNG channel as cAMP sensor), membrane potential dye, cAMP | Potency, µM (top dose mostly 57.1 µM), for inactives: at the highest dose activation, usual class: activators | Thyrotropin receptor (Homo sapiens), P16473 | 73,000 tested, 0.48% active; active means well fitted activation curve with a large enough effect in the main read-out, with a control signal flat, not every such curve was filed as active; inconclusive means small, poorly fitted or top-dose-only effect, or a change in a side signal; inactive means no such curve, though single readings can be large or run the other way; % of control where 0% means no effect;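 further: the control signal comes from parental cells without the receptor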
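cAMP rise detected as CNG-channel membrane depolarization by fluorescent dye (emission 590 nm), 30 min after compound, following 60 min dye loading containing 100 uM RO 20-1724 at room temperature. Cells: TSHR/CNG HEK 293, with parental CNG HEK 293 as control.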
CRE Fsk mod: Cell signaling CRE-BLA (Fsk stim) | CHO CRE-bla reporter (cAMP response element driving beta-lactamase), forskolin EC10, beta-lactamase ratio | Potency, µM (highest dose often 38.2 µM), without a hit: at the top dose activity change, negative = inhibition, hits mostly activators | 71,000 tested, 2.5% active | AID 662, 2007; active means well fitted activation curve with a large enough effect in the signal ratio, with a control signal flat, not every such curve was filed as active; inconclusive means small, poorly fitted or top-dose-only effect, or effect the other way, or a change in a side signal; the % refers to the signal ratio; further: % of control where 0% means no effect
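qHTS titration format; CRE-bla CHO reporter; stimulus EC10 NKH 477, a water-soluble forskolin. Read: CCF4 460/530 nm ratio. Potency expressed as AC50 for activators or inhibitors.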
ERK AVP inh: qHTS Assay for Inhibitors of the ERK Signaling Pathway using a Homogeneous Screening Assay. HEK293-V1b, vasopressin-stimulated pERK AlphaScreen. Potency, µM (titrated, usually from 57.5 µM), inactives show at the highest dose activity, negative = inhibition, hits mostly inhibitors. 72,000 tested, 0.99% active. AID 995, 2007; further: on the % scale 0 is the no-effect control and ±100 the full control effect; nearly all actives have a fitted effect of over 55% in size
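Phosphorylated ERK1/2 detected via AlphaScreen bead proximity in lysates of V1b-expressing HEK293 cells given 25 nM vasopressin for 5 min after 30 min compound exposure (37 °C). AC50 from Hill equation; basal DMSO 0%, vasopressin 100%.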
HEK293 cAMP ctrl: qHTS Assay for Agonists of the Thyroid Stimulating Hormone Receptor: Activators of Intracellular cAMP Concentrations in Parental HEK 293; parental HEK293 CNG cAMP sensor, membrane potential fluorescence; Potency, µM (doses to about 57.1 µM), without a hit: at the top dose activation, usual class: activators; 73,000 tested, 2.5% active; AID 938, 2007; further: % of control where 0% means no effect; nearly all actives have a fitted effect of over 55% in size
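Parental HEK 293 cells stably expressing a modified CNG channel (no TSHR) report cAMP rise as membrane depolarization. Membrane potential dye with 100 uM RO 20-1724 was loaded for 60 min at room temperature, then compound added for 30 min; fluorescence read at 590 nm.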
* marks the source's active call; other numbers are inactive results; [ ] = dose if it differs, or a comment. Unless noted, the call rests on the fitted dose curve; in most records, active means well fitted curve in the direction sought with a large enough effect; inconclusive means small, poorly fitted or top-dose-only effect, or another doubt; inactive means no such curve, though single readings can be large; an effect the other way counts as inactive or inconclusive. Potency means the concentration at half of the fitted maximal effect.

`CC(NC(=O)c1ccccc1)(C(=O)O)C(=O)O` gave Tau filament bind 8%[11.4 µM], TSHR agonist -8%[11.4 µM], CRE Fsk mod -8%[7.6 µM], ERK AVP inh 26%[11.5 µM] and HEK293 cAMP ctrl 17%[11.4 µM].
`OC1(C(O)(c2ccc(-c3ccccc3)cc2)c2ccc(-c3ccccc3)cc2)CCCCC1` gave Tau filament bind 1%[11.4 µM], TSHR agonist -1%[11.4 µM], CRE Fsk mod -4%[7.6 µM], ERK AVP inh 29%[11.5 µM] and HEK293 cAMP ctrl 2%[11.4 µM].
`C=C1CC[C@@H]2O[C@@]2(C)CC[C@H]2[C@H]1CC2(C)C` gave ERK AVP inh -17%.
For CN(C)c1ncc2nc(-c3cccs3)c(=O)n(C[C@H]3CCCO3)c2n1 the results were Tau filament bind inactive, TSHR agonist 15%, CRE Fsk mod 1.6µM*, ERK AVP inh 7% and HEK293 cAMP ctrl 1%.
`Fc1ccc(Nc2nc(-c3cccnc3)nc3ccccc23)cc1` gave Tau filament bind 6%, CRE Fsk mod 10µM*, ERK AVP inh inconclusive and HEK293 cAMP ctrl 27%.
Screening CCOc1ccc2nc(N3CCC(C(=O)N4CCN(c5ccccn5)CC4)CC3)sc2c1 returned Tau filament bind 91%, TSHR agonist 8%, CRE Fsk mod 1%, ERK AVP inh 20µM* and HEK293 cAMP ctrl 11%.
`FB(F)F` gave Tau filament bind 7%, TSHR agonist -1%, CRE Fsk mod -5%, ERK AVP inh 8% and HEK293 cAMP ctrl -7%.
`CCOC(=O)c1c(NC(=O)c2ccco2)sc(C(=O)N2CCCC2)c1C` gave Tau filament bind 28%, CRE Fsk mod 13µM*, ERK AVP inh inconclusive and HEK293 cAMP ctrl 20%.
For C=CCc1cccc(C2NC(C(=O)O)CCC2C)c1 (configuration not stated) the results were TSHR agonist -7%[11.4 µM], ERK AVP inh 10%[11.5 µM] and HEK293 cAMP ctrl -1%[11.4 µM].
`Cc1cc(-c2cc(C)c(O)c(C(C)(C)C)c2)cc(C(C)(C)C)c1O` gave Tau filament bind -15%[11.4 µM], TSHR agonist 13%[11.4 µM], CRE Fsk mod 23%[7.6 µM], ERK AVP inh -8%[11.5 µM] and HEK293 cAMP ctrl 1%[11.4 µM].
Cc1cc(/C=N/n2cnnc2)c(C)n1-c1cc(Cl)ccc1Cl was read as Tau filament bind -2%, TSHR agonist inconclusive, CRE Fsk mod 2µM*, ERK AVP inh -22% and HEK293 cAMP ctrl inconclusive.
`O=C(Nc1cccc(-c2cnc3ccccc3n2)c1)c1ccco1` gave Tau filament bind 32µM*, TSHR agonist 8%, CRE Fsk mod inconclusive, ERK AVP inh inconclusive and HEK293 cAMP ctrl 4%.
CCn1cc(Br)c(C(=O)Nc2ccc(C(=O)OC(C)C)cc2)n1 was read as Tau filament bind 14%, TSHR agonist -3%, CRE Fsk mod 9%, ERK AVP inh -27% and HEK293 cAMP ctrl 5%.
`Cn1c(C(=O)N2CCN(c3ccc(F)cc3)CC2)cc2c(=O)n(C)c3ccccc3c21` gave Tau filament bind 4%, TSHR agonist -9%, CRE Fsk mod -8%, ERK AVP inh -7% and HEK293 cAMP ctrl 0%.
`CCC(=O)Nc1ccc2nc(C)n(CC(=O)Nc3ccccc3)c(=O)c2c1` gave Tau filament bind 13µM*, TSHR agonist 0%, CRE Fsk mod -2%, ERK AVP inh -7% and HEK293 cAMP ctrl -7%.
`N#CCSc1nc2c(c(C3CC=CCC3)c1C#N)CCC2` (configuration not stated) gave Tau filament bind 33%, TSHR agonist inconclusive, CRE Fsk mod inconclusive, ERK AVP inh 15% and HEK293 cAMP ctrl 10µM*.
`c1ccc(-c2oc3ncnc(NCCN4CCOCC4)c3c2-c2ccccc2)cc1` gave Tau filament bind 104%, CRE Fsk mod inconclusive, ERK AVP inh inconclusive and HEK293 cAMP ctrl 18%.
For CC(C)(C)NC(=O)[C@@H]1C[C@H]2CCCC[C@@H]2CN1C[C@H](O)[C@H](Cc1ccccc1)NC(=O)[C@@H](CC(N)=O)NC(=O)c1ccc2ccccc2n1 the results were Tau filament bind -23%[25.6 µM], TSHR agonist 7%[25.6 µM], CRE Fsk mod -11%[17.1 µM], ERK AVP inh -4%[25.7 µM] and HEK293 cAMP ctrl 0%[25.6 µM].
Screening CN(C)C(=O)c1ccc(-c2nc(Nc3ccncc3)c3ccccc3n2)cc1 returned Tau filament bind -1%, TSHR agonist 3%, CRE Fsk mod 13µM*, ERK AVP inh -19% and HEK293 cAMP ctrl -11%.
Cn1cc(C(=O)c2ccc(Cl)cc2)cc1-c1nc2ccccc2n1C was read as Tau filament bind -17%, TSHR agonist inconclusive, CRE Fsk mod inconclusive, ERK AVP inh 32µM* and HEK293 cAMP ctrl 32µM*.
For COc1ccc(CCNC(=O)c2cc3c(=O)n4cccc(C)c4nc3n(Cc3ccncc3)c2=N)cc1 the results were Tau filament bind 3.2µM*, TSHR agonist 0%, CRE Fsk mod inconclusive, ERK AVP inh -1% and HEK293 cAMP ctrl 1%.
For COc1ccc(-n2c(=O)c(C)nc3cnc(N(C)C)nc32)cc1 the results were Tau filament bind -8%, CRE Fsk mod 13µM*, ERK AVP inh -1% and HEK293 cAMP ctrl 22%.
For C=CC(C1=CC(=O)C(OC)=C(OC)C1=O)c1ccccc1 (configuration not stated) the results were ERK AVP inh -25%.
`Cc1ccc(O)c(-c2cc3ccccc3[nH]2)c1` gave Tau filament bind 2.5µM*, TSHR agonist -15%[11.4 µM], CRE Fsk mod inconclusive, ERK AVP inh -20% and HEK293 cAMP ctrl -15%[11.4 µM].
For O[C@@H](COc1cccc2ccccc12)CN1CCOCC1 the results were Tau filament bind 15%[11.4 µM], TSHR agonist 1%[11.4 µM], CRE Fsk mod -2%[7.6 µM], ERK AVP inh -8%[11.5 µM] and HEK293 cAMP ctrl 7%[11.4 µM].
`COc1ccc(COC(=O)N/N=C2/C[C@@H](O)[C@@H](O)[C@@H]3[C@H]4C(=O)N(c5ccc(F)cc5F)C(=O)[C@@H]4CC[C@@H]23)cc1` gave TSHR agonist 1%[11.4 µM], ERK AVP inh 7%[11.5 µM] and HEK293 cAMP ctrl -1%[11.4 µM].
Screening COc1ccc(NC(=O)c2cc(-c3ccc(C)o3)nc3ccccc23)cc1OC returned Tau filament bind 48%, TSHR agonist inconclusive, CRE Fsk mod inconclusive, ERK AVP inh -16% and HEK293 cAMP ctrl 25µM*.
For COCCn1c(=O)c(-c2cc(F)cc(F)c2)nc2cnc(Oc3ccc(OC)cc3)nc21 the results were Tau filament bind 16µM*, TSHR agonist inconclusive, CRE Fsk mod inconclusive, ERK AVP inh -16% and HEK293 cAMP ctrl inconclusive.
CN1C(=O)CSc2ccc(NC(=O)N3CCN(c4ccccn4)CC3)cc21 was read as Tau filament bind -27%, TSHR agonist inconclusive, CRE Fsk mod inconclusive, ERK AVP inh inconclusive and HEK293 cAMP ctrl inconclusive.
Screening Cn1cc(-c2nc3cnc(N4CCOCC4)nc3n(CCC#N)c2=O)c2ccccc21 returned Tau filament bind inactive, TSHR agonist 1%, CRE Fsk mod inconclusive, ERK AVP inh -16% and HEK293 cAMP ctrl 20%.
